The values that follow come from PubChem BioAssay (NCI).

Test systems include NCI-H23 lung; NCI-H322M lung; HOP-62 NSCLC; NCI-H460 lung; HOP-92 NSCLC; NCI-H522 lung; A549/ATCC NSCLC; 786-0 renal; COLO 205 colon; DU-145 prostate; K-562 leukemia; MALME-3M melanoma; MDA-MB-231 breast; RXF 393 renal; SF-268 CNS; SF-295 CNS; SF-539 CNS; UACC-257 melanoma; M14 melanoma.
What all share (experiment): NCI-60 one-dose screen, 48 h (100 = growth as untreated, 0 = no growth, -100 = all killed)
Details in all cases: 10 µM unless noted

Compounds without any hit were thinned out: in the full panel of roughly 83,000, 20% have a hit.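 Each cell line was grown in a 96-well plate and treated with one concentration of compound for 48 hours. Values below 10 were considered active.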 Unmarked numbers belong to inactive results. Activity calls are given as the source filed them.

For `CS(=O)(=O)Nc1cccc(-c2ccc3ncnc(Nc4cncc(Cl)c4)c3c2)c1`, the growth was 47.1% in the test with NCI-H23 lung; 19.9% in the test on NCI-H322M lung; 40.5% in the test with HOP-62 NSCLC; 44.9% in the test on NCI-H460 lung; 11.2% in the test with HOP-92 NSCLC; 28.1% in the test on NCI-H522 lung. Also, the growth is 30.5% in the test on A549/ATCC NSCLC; 10.1% in the test on 786-0 renal; 5.27% (active) in the test with COLO 205 colon; 38.6% with DU-145 prostate; 16.9% in the test on K-562 leukemia; 40.3% in the test on MALME-3M melanoma. For the same compound, the growth with MDA-MB-231 breast was 1.39% (active); in the test on RXF 393 renal, 19.8%; in the test with SF-268 CNS, 42.4%; with SF-295 CNS it was -17.7% (active); with SF-539 CNS it was 2.94% (active); with UACC-257 melanoma it was 49.7%. Besides, the growth in the test with M14 melanoma was 16.8%.

For the compound `C/C(=N/O)c1ccc(NC(=O)Cn2nc(-c3ccc(Cl)cc3)nc2N)cc1`, the growth in the test on NCI-H23 lung is 92.7%; in the test on NCI-H322M lung, 92.4%; in the test with HOP-62 NSCLC, 88.8%; in the test with NCI-H460 lung, 100%; with HOP-92 NSCLC it was 99.2%; in the test on NCI-H522 lung, 68.7%. In addition, the growth in the test on A549/ATCC NSCLC is 79.3%; in the test on 786-0 renal, 109%; in the test on COLO 205 colon, 101%; in the test on DU-145 prostate, 104%; in the test with K-562 leukemia it was 99.3%; with MALME-3M melanoma, 102%. Further, the growth with MDA-MB-231 breast is 82.7%; with RXF 393 renal, 100%; with SF-268 CNS, 89.2%; in the test on SF-295 CNS, 107%; in the test on SF-539 CNS, 97.3%; in the test with UACC-257 melanoma, 73%. In addition, the growth in the test with M14 melanoma is 107%.

Take `O=C(COc1ccc(Cl)cc1)N1CCN(Cc2ccc3c(c2)OCO3)CC1`: the growth with NCI-H23 lung was 89.8%; in the test on NCI-H322M lung it was 105%; in the test with HOP-62 NSCLC, 101%; in the test with NCI-H460 lung, 107%; in the test with HOP-92 NSCLC, 81.1%; in the test on NCI-H522 lung it was 93.8%. Moreover, the growth in the test on A549/ATCC NSCLC is 96.3%; in the test with 786-0 renal it was 101%; in the test on COLO 205 colon, 96.1%; with DU-145 prostate, 113%; in the test on K-562 leukemia, 84.8%; in the test with MALME-3M melanoma, 98.4%. Moreover, the growth was 87.2% in the test on MDA-MB-231 breast; 109% in the test with RXF 393 renal; 95.9% with SF-268 CNS; 95.4% in the test with SF-295 CNS; 104% in the test with SF-539 CNS; 103% in the test on UACC-257 melanoma. Moreover, the growth in the test with M14 melanoma was 111%.

`Nc1nc(Cl)c2c(C(F)(F)F)cn(CC3CCNCC3)c2n1`: the growth in the test with NCI-H23 lung was 47.5%; with NCI-H322M lung, 100%; with HOP-62 NSCLC, 103%; with NCI-H460 lung it was 103%; in the test on HOP-92 NSCLC, 57.9%; in the test on NCI-H522 lung, 5.07% (active). The growth in the test with A549/ATCC NSCLC was 94.2%; in the test on 786-0 renal it was 95.5%; in the test with COLO 205 colon, 94%; in the test with DU-145 prostate, 109%; in the test with MALME-3M melanoma it was 101%; with MDA-MB-231 breast, 54.2%. In addition, the growth in the test on RXF 393 renal is 52.9%; in the test on SF-268 CNS, 96.2%; in the test with SF-295 CNS it was 105%; with SF-539 CNS, 107%; in the test with UACC-257 melanoma, 83.8%; with M14 melanoma, 57.3%.

With `C/C(=N/NC(=O)Cn1c2ccccc2c2ccncc21)c1cccs1`, the growth in the test with NCI-H23 lung was 98.1%; in the test on NCI-H322M lung, 109%; in the test on HOP-62 NSCLC, 100%; in the test with NCI-H460 lung it was 94.6%; with HOP-92 NSCLC it was 92%; in the test with NCI-H522 lung it was 85.6%. In addition, the growth with A549/ATCC NSCLC was 84.7%; in the test with 786-0 renal, 100%; in the test on COLO 205 colon, 105%; with DU-145 prostate, 108%; in the test on MALME-3M melanoma, 100%; in the test on MDA-MB-231 breast it was 97.4%. The growth was 98.7% with RXF 393 renal; 95.5% in the test on SF-268 CNS; 109% in the test on SF-295 CNS; 108% in the test on SF-539 CNS; 89.9% in the test on UACC-257 melanoma; 104% with M14 melanoma.

Consider `COc1ccc(Cn2cc3c(c2-c2cc(OC)c(OC)c(OC)c2)CCc2c(CO)noc2-3)cc1`, for which the growth in the test with NCI-H23 lung was 38.3%; with NCI-H322M lung, 39.7%; with HOP-62 NSCLC, 35.2%; in the test on NCI-H460 lung, 4.62% (active); in the test on HOP-92 NSCLC it was 57%; with NCI-H522 lung, 9.75% (active). For the same compound, the growth with A549/ATCC NSCLC was 32.5%; in the test on 786-0 renal it was 45%; in the test with COLO 205 colon, -23.6% (active); with DU-145 prostate it was 19.4%; in the test on K-562 leukemia, 7.1% (active); in the test with MALME-3M melanoma it was 94.8%. Also, the growth in the test with MDA-MB-231 breast is 18%; with RXF 393 renal, 2.44% (active); with SF-268 CNS, 43%; in the test on SF-295 CNS, 14.8%; in the test on SF-539 CNS, 3.55% (active); in the test on UACC-257 melanoma, 64.6%. The growth in the test with M14 melanoma is 7.98% (active).

`C=C1C(=O)O[C@H]2[C@H]1CC/C(COC(=O)c1ccc(C#N)cc1)=C\CC[C@@]1(C)O[C@@H]21`: the growth is 54.4% with NCI-H23 lung; 68.1% with NCI-H322M lung; 61.3% in the test on HOP-62 NSCLC; 53.7% in the test with NCI-H460 lung; -35.8% (active) in the test with HOP-92 NSCLC; -89.6% (active) in the test with NCI-H522 lung. The growth in the test on A549/ATCC NSCLC is 40.8%; with 786-0 renal it was 22.9%; in the test on COLO 205 colon, -77.7% (active); in the test with DU-145 prostate, 18.4%; in the test with MALME-3M melanoma it was -22.4% (active); in the test on MDA-MB-231 breast it was 2.94% (active). For the same compound, the growth with RXF 393 renal is -47.7% (active); with SF-268 CNS, 56.8%; in the test with SF-295 CNS, 73.3%; with SF-539 CNS, -32.3% (active); in the test with UACC-257 melanoma, 52.2%; in the test on M14 melanoma it was 15.6%.

`CN1CCN(CC(=O)N(C)c2ccc(N=C(c3ccccc3)c3c(O)[nH]c4ccc(C#N)cc34)cc2)CC1`: the growth in the test on NCI-H23 lung is 35.5%; with NCI-H322M lung it was 37.7%; in the test on HOP-62 NSCLC it was 39.7%; in the test on NCI-H460 lung, 21.2%; in the test on HOP-92 NSCLC, 63.8%; with NCI-H522 lung, 45.3%. For the same compound, the growth with A549/ATCC NSCLC was 19.6%; in the test on 786-0 renal it was 32.4%; in the test on COLO 205 colon, 0.511% (active); with DU-145 prostate, 32.8%; with K-562 leukemia, 11%; with MALME-3M melanoma it was 35.5%. In addition, the growth in the test on MDA-MB-231 breast was 42.5%; in the test on RXF 393 renal, 3.21% (active); with SF-268 CNS, 32%; with SF-295 CNS it was 18.2%; in the test with SF-539 CNS it was -20.2% (active); in the test on UACC-257 melanoma, 78.5%. Also, the growth with M14 melanoma is 30.7%.

For the compound `N#Cc1c(N)nc2c(c1N)C(c1ccc(Cl)cc1)C1=C(CCCC1=O)N2c1sc2c(c1C#N)CCCC2` (stereo not drawn), the growth with NCI-H23 lung was 91.2%; in the test with NCI-H322M lung it was 83.5%; with HOP-62 NSCLC, 80%; in the test with NCI-H460 lung, 97.3%; in the test on HOP-92 NSCLC it was 62%; in the test on NCI-H522 lung, 84.3%. The growth with A549/ATCC NSCLC was 90.1%; in the test with 786-0 renal, 80.1%; in the test on COLO 205 colon it was 96.2%; in the test on DU-145 prostate it was 99.7%; in the test on K-562 leukemia it was 74.2%; in the test with MALME-3M melanoma it was 90.7%. Moreover, the growth with MDA-MB-231 breast is 75.4%; in the test on RXF 393 renal, 60.6%; in the test on SF-268 CNS it was 89.5%; in the test with SF-295 CNS it was 101%; in the test with SF-539 CNS, 96%; in the test on UACC-257 melanoma, 92.6%. Further, the growth in the test on M14 melanoma was 90.3%.
